Measured values published in PubChem BioAssay (NCATS).
Values joined by “and” are separate entries in the source; they are usually repeats but may differ in a detail not shown here. Equal entries are not always repeated. Inconclusive results are not listed. Where a structure was tested more than once in an assay, its records may differ in their call. Active and inactive are the calls of the source. Unless noted, calls come from the whole dose curve.

System: not listed separately
Experiment: qHTS assay for small molecule antagonists of peroxisome proliferator-activated receptor delta signaling (AID 588535; active = well fitted inhibition curve with a large enough effect in the signal ratio, with a control signal flat, not every such curve was filed as active; the % refers to the signal ratio;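 for max response: cells co-treated with a PPAR-delta agonist as stimulator during compound exposure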)
Conditions: HEK293T PPARd-UAS-bla, beta-lactamase FRET ratio, 18 h; 460 nm channel
Procedure, shortened: (§1)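 Compounds tested in titration on PPAR-delta-UAS-bla HEK293T cells grown in charcoal/dextran-stripped serum (2%); beta-lactamase activity read via CCF4 emission at 460 and 530 nm.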

SMILES | max response
CCCCOC(=O)CC(CC(=O)OCCCC)(OC(C)=O)C(=O)OCCCC | 0.806%
CCCCCCCCCCCCCCCCO | -7.5%
C/C=C/c1ccc(O)c(OC)c1 | 10.7% and 20%
CCCCCCCC/C=C\CCCCCCCCN | -29.2%
COc1ccc(C(=O)c2ccccc2)c(O)c1 | -3.7% and 9.95%
CCOc1ccccc1C(N)=O | -16.5%
COc1ccc(C(Cl)=C(c2ccc(OC)cc2)c2ccc(OC)cc2)cc1 | 23%
NCCNc1cccc2ccccc12 | 22%
CN(C)C(=O)Nc1ccc(Cl)c(Cl)c1 | 4.49%
CCCN(CCC)S(=O)(=O)c1ccc(C(=O)O)cc1 | 32.2% and 48.9%
NC(=O)c1ccccc1O | 7.67%
CCCCC(CC)COC(=O)c1ccc(N(C)C)cc1 (stereo not drawn) | 0.453% and -4.75%
CCCCCCCCOc1ccc(C(=O)c2ccccc2)c(O)c1 | 16.2%

Target: Peroxisome proliferator-activated receptor delta (Homo sapiens) (UniProt Q03181)
Experiment: as above
Conditions: HEK293T PPARd-UAS-bla, beta-lactamase FRET ratio, 18 h; series mostly up to 76.7 µM; activity change, negative = inhibition: at the top concentration
Procedure, shortened: as §1

Sequence of Peroxisome proliferator-activated receptor delta (Homo sapiens) (Q03181 whole entry, looked up): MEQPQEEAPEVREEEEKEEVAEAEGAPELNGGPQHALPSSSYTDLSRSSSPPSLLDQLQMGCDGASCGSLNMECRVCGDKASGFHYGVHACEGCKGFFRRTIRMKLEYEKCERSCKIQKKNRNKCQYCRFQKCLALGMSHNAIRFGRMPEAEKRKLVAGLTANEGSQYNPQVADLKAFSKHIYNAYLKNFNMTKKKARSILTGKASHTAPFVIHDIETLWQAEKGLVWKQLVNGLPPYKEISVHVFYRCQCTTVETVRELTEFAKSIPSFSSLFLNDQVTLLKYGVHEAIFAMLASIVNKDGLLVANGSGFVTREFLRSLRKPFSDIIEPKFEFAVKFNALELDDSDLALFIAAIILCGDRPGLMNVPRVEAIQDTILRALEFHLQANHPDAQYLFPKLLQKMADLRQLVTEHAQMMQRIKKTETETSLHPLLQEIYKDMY

SMILES | activity change, negative = inhibition | outcome
CCCCOC(=O)CC(CC(=O)OCCCC)(OC(C)=O)C(=O)OCCCC | -11.8% (inactive) | 
CCCCCCCCCCCCCCCCO | 9.88% (inactive) | 
C/C=C/c1ccc(O)c(OC)c1 |  | inactive
CCCCCCCC/C=C\CCCCCCCCN | -16% (inactive) | 
COc1ccc(C(=O)c2ccccc2)c(O)c1 |  | inactive
CCOc1ccccc1C(N)=O | -22.9% (inactive) | 
COc1ccc(C(Cl)=C(c2ccc(OC)cc2)c2ccc(OC)cc2)cc1 | 3.88% (inactive) | 
NCCNc1cccc2ccccc12 | -20.2% (inactive) | 
CN(C)C(=O)Nc1ccc(Cl)c(Cl)c1 | 19.2% (inactive) | 
CCCN(CCC)S(=O)(=O)c1ccc(C(=O)O)cc1 |  | inactive
NC(=O)c1ccccc1O | -5.6% (inactive) | 
CCCCC(CC)COC(=O)c1ccc(N(C)C)cc1 (stereo not drawn) |  | inactive
CCCCCCCCOc1ccc(C(=O)c2ccccc2)c(O)c1 | -7.24% (inactive) | 

Target: Peroxisome proliferator-activated receptor gamma (Homo sapiens) (UniProt P37231)
Experiment: qHTS assay for small molecule agonists of peroxisome proliferator-activated receptor gamma signaling (AID 588536; active = well fitted curve in the direction sought with a large enough effect in the signal ratio, with a control signal flat, not every such curve was filed as active; the % refers to the signal ratio;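 note: 0% = DMSO basal wells and 100% = rosiglitazone at 2 µM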)
Conditions: HEK293 PPARg-UAS-bla, beta-lactamase ratio, 16 h, percent of rosiglitazone response, DMSO as zero; series mostly up to 76.7 µM; activation: at the top concentration
Procedure, shortened: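 Cells were plated and held 6–6.5 h at 37 C, then compounds were added as a titration series. After a further 16 h, CCF4 dye was loaded for 2 h at room temperature and emission at 460/530 nm recorded.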

Sequence of Peroxisome proliferator-activated receptor gamma (Homo sapiens) (P37231 whole entry, looked up): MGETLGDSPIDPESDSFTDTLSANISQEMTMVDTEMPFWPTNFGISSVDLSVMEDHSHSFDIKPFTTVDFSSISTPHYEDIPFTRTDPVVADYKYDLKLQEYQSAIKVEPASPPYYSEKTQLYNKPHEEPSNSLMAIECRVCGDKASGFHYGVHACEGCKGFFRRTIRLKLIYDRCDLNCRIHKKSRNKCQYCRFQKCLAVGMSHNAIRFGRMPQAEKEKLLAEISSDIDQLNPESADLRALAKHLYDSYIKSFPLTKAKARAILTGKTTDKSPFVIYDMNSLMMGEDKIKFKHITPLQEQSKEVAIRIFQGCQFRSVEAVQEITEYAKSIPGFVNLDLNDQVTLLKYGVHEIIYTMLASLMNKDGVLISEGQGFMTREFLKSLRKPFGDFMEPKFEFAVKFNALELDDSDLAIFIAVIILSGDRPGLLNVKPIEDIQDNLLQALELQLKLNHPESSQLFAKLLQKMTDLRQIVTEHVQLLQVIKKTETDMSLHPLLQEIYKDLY

SMILES | activation | outcome
CCCCOC(=O)CC(CC(=O)OCCCC)(OC(C)=O)C(=O)OCCCC | -3.21% (inactive) | 
CCCCCCCCCCCCCCCCO | -5.33% (inactive) | 
C#C[C@]1(O)CC[C@H]2[C@@H]3CCC4=Cc5oncc5C[C@]4(C)[C@H]3CC[C@@]21C | -11.4% (inactive) | 
C/C=C/c1ccc(O)c(OC)c1 |  | inactive
CCOc1ccc(NC(C)=O)cc1 | -2.02% (inactive) | 
COc1ccc(C(=O)c2ccccc2)c(O)c1 |  | inactive
CCOc1ccccc1C(N)=O | 3.53% (inactive) | 
O=C(O)c1ccc(S(=O)(=O)N(Cl)Cl)cc1 | 2.18% (inactive) | 
NCCNc1cccc2ccccc12 | -7.47% (inactive) | 
CN(C)C(=O)Nc1ccc(Cl)c(Cl)c1 | -0.387% (inactive) | 
CCCCCCCCCCCCCC(=O)OC(C)C | 3.01% (inactive) | 
CC1(C)OC[C@@H]2O[C@@]3(C(=O)O)OC(C)(C)O[C@H]3[C@@H]2O1 | -6.91% (inactive) | 
CCCN(CCC)S(=O)(=O)c1ccc(C(=O)O)cc1 |  | inactive
CCCCCCCCCCCCCCCC(=O)O | 0.874% (inactive) | 
NC(=O)c1ccccc1O | -1.18% (inactive) | 
CCCCC(CC)COC(=O)c1ccc(N(C)C)cc1 (stereo not drawn) |  | inactive
CCCCCCCCOc1ccc(C(=O)c2ccccc2)c(O)c1 | -5.48% (inactive) | 

Target: Peroxisome proliferator-activated receptor gamma (Homo sapiens) (UniProt P37231)
Experiment: qHTS assay for small molecule antagonists of peroxisome proliferator-activated receptor gamma signaling (AID 588537; active = well fitted inhibition curve with a large enough effect in the signal ratio, with a control signal flat, not every such curve was filed as active; the % refers to the signal ratio; note: potency is the fitted concentration of half-maximal effect;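 for activity, negative = inhibition: reporter cells co-stimulated with 50 nM rosiglitazone agonist during compound treatment; % of control where 0% means no effect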)
Conditions: HEK293 PPARg-UAS-bla, beta-lactamase ratio, antagonist mode; series mostly up to 76.8 µM; activity, negative = inhibition: at the top concentration
Procedure, shortened: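 HEK293 cells, PPAR-gamma-UAS-bla, 3000/well. Pre-incubation 6-6.5 h, 37 C. Compound titration with rosiglitazone 50 nM final, 16 h. CCF4 dye, 2 h RT, dual-emission fluorescence.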

SMILES | activity, negative = inhibition | Potency
CCCCOC(=O)CC(CC(=O)OCCCC)(OC(C)=O)C(=O)OCCCC | -1.98% (inactive) | 
CCCCCCCCCCCCCCCCO | -2.62% (inactive) | 
C/C=C/c1ccc(O)c(OC)c1 |  | inactive
CCOc1ccc(NC(C)=O)cc1 | -2.76% (inactive) | 
C=C[C@@]1(C)CC(=O)[C@]2(O)[C@@]3(C)[C@@H](O)CCC(C)(C)[C@@H]3[C@H](O)[C@H](OC(C)=O)[C@@]2(C)O1 | 5.5% (inactive) | 
COc1ccc(C(=O)c2ccccc2)c(O)c1 | 0.693% (inactive) | 
CCOc1ccccc1C(N)=O | -8.01% (inactive) | 
O=C(O)c1ccc(S(=O)(=O)N(Cl)Cl)cc1 | 5.71% (inactive) | 
NCCNc1cccc2ccccc12 |  | 39.8 µM (active)
CN(C)C(=O)Nc1ccc(Cl)c(Cl)c1 | -8.63% (inactive) | 
CCCCCCCCCCCCCC(=O)OC(C)C | -0.592% (inactive) | 
CC1(C)OC[C@@H]2O[C@@]3(C(=O)O)OC(C)(C)O[C@H]3[C@@H]2O1 | 3.05% (inactive) | 
CCCN(CCC)S(=O)(=O)c1ccc(C(=O)O)cc1 |  | inactive
CC(C)(C)CC(C)(C)c1ccc(O)c(-n2nc3ccccc3n2)c1 | -17.2% (inactive) | 
CCCCC(CC)COC(=O)c1ccc(N(C)C)cc1 (stereo not drawn) |  | inactive
CCCCCCCCOc1ccc(C(=O)c2ccccc2)c(O)c1 | 9.04% (inactive) | 

Target: Vitamin D3 receptor (Homo sapiens) (UniProt P11473)
Experiment: qHTS assay for small molecule antagonists of vitamin D receptor signaling (AID 588541); note: potency is the fitted concentration of half-maximal effect;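 for activity change, negative = inhibition: receptor activated by calcitriol during compound treatment; % is set by controls: 0 for no effect and ±100 for the full control effect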
Conditions: HEK293T VDR-UAS-bla, beta-lactamase ratio, antagonist mode; series mostly up to 76.7 µM; activity change, negative = inhibition: at the top concentration
Procedure, shortened: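 VDR-UAS-bla HEK293T cells (2000/well, 2% charcoal-stripped FBS) were treated with titrated compounds plus 1-alpha,25-dihydroxyvitamin D3 (50 nM or 3 nM final) for 16 h at 37 C. CCF4 beta-lactamase fluorescence was read; Hill fits gave IC50.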

Sequence of Vitamin D3 receptor (Homo sapiens) (P11473 whole entry, looked up): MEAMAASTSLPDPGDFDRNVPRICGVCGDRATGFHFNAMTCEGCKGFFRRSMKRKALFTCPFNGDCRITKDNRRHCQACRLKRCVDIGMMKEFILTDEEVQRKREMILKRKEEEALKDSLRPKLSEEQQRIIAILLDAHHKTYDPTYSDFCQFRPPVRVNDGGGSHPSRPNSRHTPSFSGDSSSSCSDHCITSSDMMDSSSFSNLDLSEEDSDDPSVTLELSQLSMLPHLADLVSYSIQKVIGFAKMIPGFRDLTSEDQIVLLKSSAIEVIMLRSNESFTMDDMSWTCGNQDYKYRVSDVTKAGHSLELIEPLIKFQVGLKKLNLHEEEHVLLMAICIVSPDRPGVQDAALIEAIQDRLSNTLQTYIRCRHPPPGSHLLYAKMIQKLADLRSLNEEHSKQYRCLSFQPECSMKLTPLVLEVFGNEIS

SMILES | activity change, negative = inhibition | Potency
CCCCOC(=O)CC(CC(=O)OCCCC)(OC(C)=O)C(=O)OCCCC | 6.45% (inactive) | 
COc1cc([C@H]2Oc3cc([C@H]4Oc5cc(O)cc(O)c5C(=O)[C@@H]4O)ccc3O[C@@H]2CO)ccc1O | 0.592% (inactive) | 
CCCCCCCCCCCCCCCCO | -6.33% (inactive) | 
CCOc1ccc(NC(C)=O)cc1 |  | inactive
CCCCCCCC/C=C\CCCCCCCCN | 6.43% (inactive) | 
C=C[C@@]1(C)CC(=O)[C@]2(O)[C@@]3(C)[C@@H](O)CCC(C)(C)[C@@H]3[C@H](O)[C@H](OC(C)=O)[C@@]2(C)O1 | 7.55% (inactive) | 
CCOc1ccccc1C(N)=O | 5.3% (inactive) | 
COc1ccc(C(Cl)=C(c2ccc(OC)cc2)c2ccc(OC)cc2)cc1 | 4.7% (inactive) | 
NCCNc1cccc2ccccc12 |  | inactive and 31.6 µM (active)
CCCCCCCCCCCCCC(=O)OC(C)C | 6.41% (inactive) | 
CC1(C)OC[C@@H]2O[C@@]3(C(=O)O)OC(C)(C)O[C@H]3[C@@H]2O1 | -0.664% (inactive) | 
CCCN(CCC)S(=O)(=O)c1ccc(C(=O)O)cc1 |  | inactive
CCCCCCCCCCCCCCCC(=O)O | 9.42% (inactive) | 
CC(C)(C)CC(C)(C)c1ccc(O)c(-n2nc3ccccc3n2)c1 | -12.8% (inactive) | 
NC(=O)c1ccccc1O | 6.22% (inactive) | 
CCCCC(CC)COC(=O)c1ccc(N(C)C)cc1 (stereo not drawn) |  | inactive
Oc1ccc(Cl)cc1Cc1cc(Cl)ccc1O | -12.1% (inactive) | 
Oc1c(Cl)cc(Cl)c(Cl)c1Cc1c(O)c(Cl)cc(Cl)c1Cl | -1.7% (inactive) | 
CCCCCCCCOc1ccc(C(=O)c2ccccc2)c(O)c1 | -2.46% (inactive) | 
